# Experimental data taken from PubChem BioAssay (EPA / NIEHS).
# Results filed as inconclusive are left out. Calls of active or inactive are those of the source. Rule for the calls: active = hit-call score of the fitted dose curve at least 0.9, where 1 is the maximum; inconclusive = response in the unintended direction; inactive = score below 0.9.
# Target: Muscarinic acetylcholine receptor M2 (Homo sapiens) (UniProt P08172)
# Assay: NVS_GPCR_hM2: NovaScreen (NVS) G Protein-Coupled Receptor Assay for human Muscarinic, M2 Receptor (AID 2283273)
# Experimental: NVS_GPCR_hM2 is a biochemical, single-readout assay that uses extracted gene-proteins from CHO in a cell-free assay. Measurements were taken 1 hour after chemical dosing in a 96-well plate.NVS_GPCR_hM2 is one of one assay component(s) measured or calculated from the NVS_GPCR_hM2 assay. It is designed to make measurements of radioligand binding, a form of binding reporter, as detected with scintillation counting signals by Filter-based radiodetection technology.Data from the assay component NVS_GPCR_hM2 was analyzed into 1 assay endpoint. This assay endpoint, NVS_GPCR_hM2, was analyzed in the positive analysis fitting direction relative to DMSO as the negative control and baseline of activity. Using a type of binding reporter, loss-of-signal activity can be used to understand changes in the binding as they relate to the gene CHRM2. Furthermore, this assay endpoint can be referred to as a primary readout, because the performed assay has only produced 1 assay endpoint. To generalize the intended target to other relatable targets, this assay endpoint is annotated to the gpcr intended target family, where the subfamily is rhodopsin-like receptor.
# Binding assays used specific radioligands (tritiated, iodinated) with non-radioactive competitive displacement ligands in agonist or antagonist protocols (as indicated) and various reference compounds and inhibitors to titrate specific binding to receptors and transporters. Most enzyme assays (CYPs, kinases, phosphatases, proteases, HDACs) used recombinant protein and specific substrates (fluorescence mostly, some colorimetric and radioactive) and inhibitors, followed by a biochemical separation of substrate and product. All assays for the biochemical HTS were initially run in duplicate at a single concentration (10 uM for CYP450 assays and 25 uM for all others). […] Each assay was run with positive and negative controls, and concurrent controls on every plate. The follow-up (secondary) screen tested active chemical-pairs in concentration series, as well as a few additional assays not tested in the primary screen, some selected negative inactives, and several cases re-run in the concentration series for confirmatory purposes.
# Sequence of Muscarinic acetylcholine receptor M2 (Homo sapiens) (P08172 whole entry, looked up): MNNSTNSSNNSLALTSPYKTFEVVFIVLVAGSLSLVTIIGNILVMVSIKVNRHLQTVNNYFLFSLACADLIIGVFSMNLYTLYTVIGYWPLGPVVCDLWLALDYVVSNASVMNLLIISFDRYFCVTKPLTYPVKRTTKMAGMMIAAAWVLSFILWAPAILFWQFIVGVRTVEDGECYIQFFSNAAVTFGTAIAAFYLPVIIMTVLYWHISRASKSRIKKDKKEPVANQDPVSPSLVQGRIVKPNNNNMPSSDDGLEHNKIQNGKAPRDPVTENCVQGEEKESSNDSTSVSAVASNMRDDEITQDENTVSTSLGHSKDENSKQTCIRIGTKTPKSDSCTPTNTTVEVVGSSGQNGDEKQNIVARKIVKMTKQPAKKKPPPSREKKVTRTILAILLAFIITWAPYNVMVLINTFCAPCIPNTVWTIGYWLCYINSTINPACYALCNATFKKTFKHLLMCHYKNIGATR
SMILES,AC50,outcome
COc1cc(S(=O)(=O)O)c(C)cc1N=Nc1c(O)ccc2cc(S(=O)(=O)O)ccc12,36.1 µM (active),–
CC1(C)CC(N=C=O)CC(C)(CN=C=O)C1 (stereo not given),0.367 µM (active),–
Cc1nc(-c2ccc3c(c2)CCN(CCC2CCC(NC(=O)/C=C/c4ccc(F)cc4)CC2)CC3)no1 (stereo not given),0.0463 µM (active),–
CCOC(=O)CCC(=O)OCC,–,inactive
Nc1ccc2c(c1)C(=O)c1ccccc1C2=O,–,inactive
C[C@]12C=CC(=O)C=C1CC[C@@H]1[C@@H]2C(=O)C[C@@]2(C)[C@H]1CC[C@]2(O)C(=O)CO,15 µM (active),–
CNCc1cc(F)ccc1Oc1ccc(Cl)c(Cl)c1,25 µM (active),–
Cc1c(C(=O)O)c(O)cc2c1C(=O)c1c(O)c([C@@H]3O[C@H](CO)[C@@H](O)[C@H](O)[C@H]3O)c(O)c(O)c1C2=O,–,inactive
Oc1ccc2c(c1)OC[C@@H](N1CCC(O)(c3ccc(F)cc3)CC1)[C@H]2O,–,inactive
Nc1nc(N)c2nc(CNc3ccc(C(=O)N[C@@H](CCC(=O)O)C(=O)O)cc3)cnc2n1,40.7 µM (active),–
